# Reference: paper PMC4336329 (PLoS ONE, 2015)
# In all, about 310,000 compounds went through this assay and about 14,000 (4.5%) showed an effect of 50% or more. Effects have a minus sign here. The full list was thinned out, with strong results kept by preference.
# Target: human ether-à-go-go-related gene (hERG) potassium channel (human, UniProt Q12809)
# Assay: primary screen, population patch clamp on CHO cells stably expressing hERG; higher = less effect of the substance
# 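Note: peak tail current of the secondary pulse compared with the same well before compound.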
# Chain of human ether-à-go-go-related gene (hERG) potassium channel (Q12809 whole entry, looked up): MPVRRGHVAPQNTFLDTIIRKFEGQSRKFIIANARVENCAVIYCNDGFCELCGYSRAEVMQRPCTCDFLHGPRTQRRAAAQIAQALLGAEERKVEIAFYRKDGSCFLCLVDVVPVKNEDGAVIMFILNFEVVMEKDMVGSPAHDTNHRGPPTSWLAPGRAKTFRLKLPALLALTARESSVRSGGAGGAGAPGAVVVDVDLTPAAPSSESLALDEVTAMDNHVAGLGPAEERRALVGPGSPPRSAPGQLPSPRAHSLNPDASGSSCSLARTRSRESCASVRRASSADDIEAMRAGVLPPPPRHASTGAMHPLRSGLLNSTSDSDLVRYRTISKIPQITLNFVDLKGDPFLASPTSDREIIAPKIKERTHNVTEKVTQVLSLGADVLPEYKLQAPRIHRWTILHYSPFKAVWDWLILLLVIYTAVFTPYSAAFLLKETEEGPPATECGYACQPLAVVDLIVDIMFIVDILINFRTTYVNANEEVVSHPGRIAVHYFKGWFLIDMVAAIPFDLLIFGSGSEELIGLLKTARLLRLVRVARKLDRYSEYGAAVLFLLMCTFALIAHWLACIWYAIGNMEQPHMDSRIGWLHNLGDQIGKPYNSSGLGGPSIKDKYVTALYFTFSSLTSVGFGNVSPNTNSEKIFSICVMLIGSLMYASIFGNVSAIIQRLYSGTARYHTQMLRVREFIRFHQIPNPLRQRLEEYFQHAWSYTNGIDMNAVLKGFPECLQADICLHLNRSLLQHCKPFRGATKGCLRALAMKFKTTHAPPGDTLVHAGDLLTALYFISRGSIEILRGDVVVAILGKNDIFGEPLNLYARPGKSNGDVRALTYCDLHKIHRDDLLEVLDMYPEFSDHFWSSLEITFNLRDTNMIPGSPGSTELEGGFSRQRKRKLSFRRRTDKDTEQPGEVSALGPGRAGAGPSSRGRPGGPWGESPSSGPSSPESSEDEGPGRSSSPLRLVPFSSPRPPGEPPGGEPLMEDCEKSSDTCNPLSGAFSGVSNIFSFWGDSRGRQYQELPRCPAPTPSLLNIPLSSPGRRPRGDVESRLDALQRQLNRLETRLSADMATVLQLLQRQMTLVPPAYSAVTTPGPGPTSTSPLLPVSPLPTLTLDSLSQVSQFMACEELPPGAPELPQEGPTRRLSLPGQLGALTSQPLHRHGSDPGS
row,Compound,"hERG current change (%, negative = inhibition) at 10uM [%]"
1,Cc1c(C(=O)NCc2cccnc2)sc2nc(-c3ccc(F)cc3)cn12,-40.4
2,Cl.O=C(OCCN1CCOCC1)c1cccs1,6.58
3,C/C(=N\NC(=O)CNc1cccc2ccccc12)c1ccccc1,10.2
4,O=C(COCc1cc(-c2ccc3c(c2)OCO3)on1)Nc1cccnc1,10
5,CNc1nc(-c2ccc3c(c2)CCN3C(=O)CC(C)(C)C)c(C)s1,38
6,COCCNC(=O)c1ccc(N2CC3CC(C2)c2cccc(=O)n2C3)c([N+](=O)[O-])c1 (stereo not drawn),21.4
7,CCn1c(SCC(=O)N=Nc2c(O)[nH]c3ccccc23)nnc1-c1ccc(C(C)(C)C)cc1,-5.11
8,COc1ccc(S(=O)(=O)N2CC(C)OC(C)C2)cc1C(=O)N1CCCCC1 (stereo not drawn),6.93
9,O=C(NC(=S)NCc1cccnc1)c1cc2ccccc2o1,8.71
10,COc1ccc(/C=N/Nc2ncc(C(F)(F)F)cc2Cl)cc1OC,3
11,O=C(c1ccc(Br)cc1)N1CCC(C(=O)N2CCN(Cc3ccccc3)CC2)CC1,-60.1
12,CCCc1c(C)c2cc(C)ccc2[nH]c1=O,-25.3
13,C=CCN1C(=O)c2ccccc2C1(O)Cc1ccccc1 (stereo not drawn),16.5
14,CC(C)CN1CCN(Cc2ccccc2C(F)(F)F)CC1CCO (stereo not drawn),4.5
15,Cn1c(=O)cc(OCC(=O)NCCCN2CCN(Cc3ccccc3)CC2)c2ccccc21,-17.8
16,COc1ccc(NC(=O)NNC(=O)C(C)Oc2ccc3ccccc3c2)cc1 (stereo not drawn),8.34
17,COC(=O)c1c(C)[nH]c(C(=O)/C=C/c2ccccc2)c1C,1.52
18,O=C(N/C(=C\c1ccc(Cl)cc1)C(=O)N1CCOCC1)c1ccc([N+](=O)[O-])cc1,-83
19,Cc1cc(NC(=S)N(CCCN2CCN(C)CC2)Cc2ccco2)ccc1Cl,-68.2
20,CCOc1ccc2nc(N3CCC(C(=O)N4CCC5(CC4)OCCO5)CC3)sc2c1,-8.46

row,Compound,"hERG current change (%, negative = inhibition) at 10uM [%]"
1,COCc1c(C(=O)N2CCN(Cc3ccc4c(c3)OCO4)CC2)oc2ccccc12,-40.8
2,CCC(=O)N(C)CCc1cc2c(c(OC)c1/C=N/Nc1ccc(C(=O)O)cc1)OCO2,-1.63
3,Cc1cccc(-n2c(SCC(N)=O)nnc2-c2ccccn2)c1C,1.28
4,O=C(Nc1c2c(nn1-c1ccccc1)CS(=O)(=O)C2)c1ccccc1C(F)(F)F,14.3
5,N/C(=N\OC(=O)COc1ccccc1)c1ccccn1,13.6
6,COc1cccc(OCCn2cc(C=O)c3ccccc32)c1,15.2
7,NC(=O)CC(NC(=O)c1ccc(Br)cc1)c1ccc(N2CCCCCC2)c([N+](=O)[O-])c1 (stereo not drawn),-7.79
8,OCCC1CN(Cc2ccccc2O)CCN1CCCc1ccccc1 (stereo not drawn),-74.8
9,OC(CNCc1ccco1)Cn1c2ccc(Br)cc2c2cc(Br)ccc21 (stereo not drawn),-0.0278
10,Cc1c(N/C=C/C(=O)C(F)(F)F)c(=O)n(-c2ccccc2)n1C,20.2
11,O=S(=O)(c1cc(C(F)(F)F)ccc1Cl)N1CCN(c2ccccn2)CC1,-26.3
12,COc1ccc(NC(=O)c2cc(-c3ccccn3)nc3ccccc23)cc1S(=O)(=O)N(C)C,-16.6
13,Cn1c(CN2CCCC2)nc2cc(NC(=O)COc3ccc([N+](=O)[O-])cc3)ccc21,-38.6
14,CC(C)(C)n1nnnc1C(c1ccc(Cl)cc1)N1CCSCC1 (stereo not drawn),-0.553
15,C=CCOC(=O)c1cn(CC)c2nc(C)ccc2c1=O,-5.77
16,CCOC(=O)Cc1cc(=O)n2[nH]c(-c3ccccc3)c(-c3ccccc3)c2n1,-18
17,COc1ccc2ccccc2c1CNCCc1ccccc1.Cl,-53.1
18,C=CCNC(=O)c1onc(CSc2ccc(F)c(F)c2)c1C(=O)O,22.4
19,O=C(c1ccc(C(F)(F)F)cc1)C1CCCN(Cc2ccncc2)C1 (stereo not drawn),-23.7
20,Cc1cccc(OCC(=O)Nc2ccc3c(C)cc(=O)oc3c2)c1,1.59

row,Compound,"hERG current change (%, negative = inhibition) at 10uM [%]"
1,Cc1c(NC(=O)C2CC(c3c(F)cccc3Cl)=NO2)c(=O)n(-c2ccccc2)n1C (stereo not drawn),14.7
2,O=C(C1=C[C@@H](c2coc3ccccc3c2=O)C[C@@H](OCCCCO)O1)N1CCN(Cc2ccccc2)CC1,-57.9
3,Cl.O=[N+]([O-])c1ccc(N2CCCNCC2)c2ncccc12,-64.8
4,COc1cccc(CN2CCC(Oc3ccc(C(=O)N4CCCCC4)cc3)CC2)c1,-25.3
5,Cc1cc(C)n(-c2nc(C(=O)O)cs2)n1,17.7
6,COc1ccc(C(=O)Nc2ccc(Cl)c(Cl)c2)c(OC)n1,14.1
7,CCN(CC)CCCN=Cc1c(O)n(-c2ccccc2C)c(=O)c2ccccc12,-52.8
8,CC(=O)c1ccc(NC(=O)N2CCc3ccccc3C2)cc1,-0.383
9,CN(C)CCNC(=O)c1cc2sc3ccccc3c2s1.Cl,-31.5
10,COc1cccc(C(=O)OCn2nnc3ccccc3c2=O)c1,0.671
11,O=C(CSc1nnc(-c2cccs2)n1CC1CCCO1)N1CCCC1 (stereo not drawn),-14.4
12,CN1CCN(c2ccc([N+](=O)[O-])cc2C(=O)N2CCCCC2)CC1,-7.66
13,O=C1CC(NC(=O)c2ccc(Cl)cc2)C(=O)N1 (stereo not drawn),14.8
14,C/C(=N\N1CCN(Cc2ccc(Cl)cc2)CC1)c1ccc([N+](=O)[O-])cc1,-72.6
15,CCN(CC)C(=O)C1CCC(CNS(=O)(=O)c2cccc3nsnc23)CC1 (stereo not drawn),2.47
16,CCOC(=O)C1CCN(C(=O)CN(c2cc(Cl)ccc2OC)S(=O)(=O)c2ccccc2)CC1,-67
17,CCN1C(=O)C(CC(=O)Nc2ccc(OC)cc2)N(CCCN2CCN(c3ccc(F)cc3)CC2)C1=S (stereo not drawn),-37.6
18,O=C(CN1CCN(CC(=O)Nc2ccc3c(c2)OCO3)CC1)Nc1ccc(F)cc1,-73.4
19,CC(=O)Nc1ccc(NS(=O)(=O)C(F)(F)F)cc1,31.2
20,O=C(c1ccc([N+](=O)[O-])cc1)N1CCN=C1SCc1ccccc1,-72.2
